Data on 19 compounds can be found in the supplement of paper PMC13380429.

The structures appear in SMILES notation. Unmarked numbers belong to inactive results.

In this experiment the test system is Vero E6 infected with SARS-CoV-2. Put plainly: inhibition of SARS-CoV-2 cytopathic effect; higher = more antiviral protection, active = above 15. As to conditions: 48 h. A general note: Damage to the host cells serves as the signal in cytopathic effect assays.

`NCCS` [cysteamine]: the “inhibition of SARS-CoV-2 cytopathic effect” value (“inhibition” for short) (1 nM) was 1.07%; the “inhibition” value (8.33 nM) is 0.1%; the “inhibition” value (100 nM) was 0.28%; the “inhibition” value (833.33 nM) is -1.61%; the “inhibition” value (10000 nM) was -4.62%.

For `CCC(C)(C)C(=O)C(=O)N1CCC[C@H]1C(=O)OCCCc1cccnc1`, the “inhibition” value is, setting by setting: (1 nM) 0.46%; (8.33 nM) 0.86%; (100 nM) 1.28%; (833.33 nM) -0.32%; (10000 nM) 1.17%.

As to `Cn1cc(-c2ccncc2)c(-c2ccc(OCc3ccc4ccccc4n3)cc2)n1`, the “inhibition” value is -1.42% (1 nM); 1.25% (8.33 nM); 1.83% (100 nM); 16% (active) (833.33 nM); 52.4% (active) (10000 nM).

`CSc1ccccc1Nc1nc(N2CCNCC2)nc2c(NCC3CC3)ncnc12`: the “inhibition” value is 1.44% (1 nM); 1.6% (8.33 nM); 1.17% (100 nM); 0.92% (833.33 nM); -33.2% (10000 nM).

In the case of `N#C/C(=C\c1cccn1S(=O)(=O)c1cccc([N+](=O)[O-])c1)S(=O)(=O)c1ccc(F)cc1`, the “inhibition” value runs as follows: (1 nM) -0.59%; (8.33 nM) -0.34%; (100 nM) -0.6%; (833.33 nM) -2%; (10000 nM) -0.73%.

Take `CN1CCN(c2c(F)cc3c(=O)c(C(=O)O)cn(CCF)c3c2F)CC1` [fleroxacin]: the “inhibition” value is -1.94% (1 nM); -0.15% (8.33 nM); 1.24% (100 nM); 0.81% (833.33 nM); -1.08% (10000 nM).

Turning to `CCN(CCCCOC(=O)c1ccc(OC)c(OC)c1)C(C)Cc1ccc(OC)cc1` (stereo not given) [mebeverine], the “inhibition” value by setting is: (1 nM) 1.37%; (8.33 nM) -1.75%; (100 nM) -0.83%; (833.33 nM) -1.35%; (10000 nM) -3.11%.

On to `COc1ccc(-c2nc(N3CCOCC3)c3sc(CN(C)c4ncc(C(=O)NO)cn4)cc3n2)cn1`, for which the “inhibition” value runs as follows: (1 nM) -0.39%; (8.33 nM) -5.36%; (100 nM) -18.1%; (833.33 nM) -20.7%; (10000 nM) -21.4%.

`OCCN1CCN(CC/C=C2/c3ccccc3Sc3ccc(Cl)cc32)CC1` [zuclopenthixol]: the “inhibition” value runs as follows: (1 nM) -1.15%; (8.33 nM) -3.42%; (100 nM) -1.94%; (833.33 nM) -3.61%; (10000 nM) 8.42%.

Consider `COc1ccc2[nH]c(C(=O)c3ccccc3)cc2c1`, for which the “inhibition” value by setting is: (1 nM) 0.63%; (8.33 nM) 1.49%; (100 nM) 0.36%; (833.33 nM) 0.6%; (10000 nM) 0.07%.

For `CC(=O)/N=c1/[nH]c(C)c(-c2ccc(Cl)c(S(=O)(=O)NCCO)c2)s1`, the “inhibition” value is, setting by setting: (1 nM) 0.03%; (8.33 nM) -0.02%; (100 nM) 1.03%; (833.33 nM) 1.81%; (10000 nM) 2.47%.

In the case of `C1CCC(C(CC2CCCCN2)C2CCCCC2)CC1` (stereo not given) [perhexiline], the “inhibition” value was 0.59% (1 nM); 4.47% (8.33 nM); 2.39% (100 nM); 0.87% (833.33 nM); 48.5% (active) (10000 nM).

On to `CC(C)(C)S(=O)(=O)N[C@H]1CC[C@H](C(=O)Nc2ccc(C(F)(F)F)cn2)CC1` [velneperit], for which the “inhibition” value reads like this: (1 nM) 2.37%; (8.33 nM) -0.93%; (100 nM) -0.23%; (833.33 nM) -1.55%; (10000 nM) -1.63%.

For the compound `CCOc1ccccc1OC(c1ccccc1)C1CNCCO1` (stereo not given) [reboxetine], the “inhibition” value was 0.65% (1 nM); 1.82% (8.33 nM); 0.81% (100 nM); -0.58% (833.33 nM); -1.59% (10000 nM).

For `CC(C)(C)[C@H]1CC[C@H](CC2=C(O)C(=O)c3ccccc3C2=O)CC1` [buparvaquone], the “inhibition” value is 1.01% (1 nM); 3.57% (8.33 nM); 2.36% (100 nM); 0.32% (833.33 nM); -5.12% (10000 nM).

Consider `C=C1/C(=C\C=C2/CCC[C@]3(C)[C@@H]([C@H](C)/C=C/[C@H](C)C(C)C)CC[C@@H]23)C[C@@H](O)C[C@@H]1O` [doxercalciferol], for which the “inhibition” value (1 nM) was 0.83%; the “inhibition” value (8.33 nM) was 0.03%; the “inhibition” value (100 nM) was 0.98%; the “inhibition” value (833.33 nM) was 2.04%; the “inhibition” value (10000 nM) is 2.69%.

Turning to `C=C[C@@](C)(/C=C/c1ccc(O)cc1)CCC=C(C)C` [bakuchiol], the “inhibition” value was 1.64% (1 nM); 2.39% (8.33 nM); 0.23% (100 nM); 0.59% (833.33 nM); 0.79% (10000 nM).

For `CC(=O)Oc1cc2c(s1)CCN(C(C(=O)C1CC1)c1ccccc1F)C2` (stereo not given) [prasugrel], the “inhibition” value by setting is: (1 nM) 2.32%; (8.33 nM) 1.62%; (100 nM) 0.43%; (833.33 nM) 2.1%; (10000 nM) -0.82%.

With `Nc1nc(O)c2[nH]nnc2n1` [azaguanine-8], the “inhibition” value (1 nM) was 1.2%; the “inhibition” value (8.33 nM) is 2%; the “inhibition” value (100 nM) was 1.6%; the “inhibition” value (833.33 nM) is 1.36%; the “inhibition” value (10000 nM) was 6.36%.
